The results in this text go back to the supplement of paper PMC10941209.

The experiment has as its system HFF. As to the kind of experiment: cell viability relative to DMSO control; higher = less cytotoxic. The following applies: 1 µM; 72 h. On the procedure:
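Single-dose cytotoxicity screen of the MMV Pandemic Response Box at 1 uM on human foreskin fibroblasts (HFF), 72 h at 37 C. Viability measured by MTT (OD 550 nm) and normalised to the DMSO control (% survival).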
`C[C@@H](NC(=O)c1cccc(-c2cnc(-c3cc4ccccc4cn3)[nH]2)c1)c1ccc(F)cc1`: the cell viability was determined as 74.3%. Under `CCc1nc(N)nc(N)c1C#CC(C)c1cc(OC)cc(-c2ccncc2)c1` (stereo unspecified) stands 79.3%; under `COC(=O)Nc1nc2cc(Sc3ccccc3)ccc2[nH]1`, 71.9%.

Compound `O=C(O)c1cc(-c2ccccc2)nc2ccccc12` had a cell viability of 70.7%.

`O=[N+]([O-])c1cn(Cc2nc(O)nc(O)c2Br)cn1` gave a cell viability of 70.3%.

Consider `CC(=O)N1c2ccccc2NC2=C(C(=O)CC(C)(C)C2)C1c1ccc(OCc2ccccc2)cc1` (stereo unspecified), for which the cell viability worked out at 70.4%. Take `CCCCCCCCC(CP(=O)(O)C(C)N)C(=O)O` (stereo unspecified): the cell viability was 61.8%. As to `N[C@H]1CCC[C@H]1C(=O)O`, the cell viability was 70.6%. For `c1cc(CN2CCCNCCNCCCNCC2)ccc1CN1CCCNCCNCCCNCC1`, the cell viability amounted to 63.9%. Compound `CCCCCCCCCN1C[C@@H](O)[C@H](O)[C@@H](O)[C@@H]1CO` displayed a cell viability of 84.2%. In the case of `Clc1cc2nc(C3CCNCC3)n(Cc3ccc(CNCCc4c[nH]cn4)cc3)c2cc1Cl` it was 65.3%; in that of `Cc1ccc(NC(=O)c2cc(Cl)ccc2O)cc1`, 65.7%; in that of `O=C(Nc1cccc(C2=NCCN2)c1)c1ccc(-c2ccc(C(=O)Nc3cccc(C4=NCCN4)c3)cc2)cc1`, 63.4%. In the case of `C=CCN(C(=O)OCc1ccc([N+](=O)[O-])cc1)C1CCN(CC[C@](C)(CN(C)S(=O)(=O)c2ccccc2)c2ccccc2)CC1` it was 69.6%; in that of `O=C(/C=C/n1cnc(-c2cc(C(F)(F)F)cc(C(F)(F)F)c2)n1)NNc1cnccn1`, 59.7%. As to `CNc1nc(=O)[nH]cc1F`, the cell viability was found to be 68.4%. Take `CN(C)[C@@H]1C(=O)C(C(N)=O)=C(O)[C@@]2(O)C(=O)C3=C(O)c4c(O)c(NC(=O)CN5CCCC5)cc(F)c4C[C@H]3C[C@@H]12`: the cell viability came out at 66%. Under `COC(=O)Nc1nc2cc([S+]([O-])c3ccccc3)ccc2[nH]1` (stereo unspecified) stands 64.6%. On to `COc1ccc(C2CNC(=O)C2)cc1OC1CCCC1` (stereo unspecified), for which the cell viability amounted to 69.5%. In the case of `CCC(C)(C)c1ccc(CC(C)CN2C[C@@H](C)O[C@@H](C)C2)cc1` (stereo partly specified) it was 65%; in that of `CC(C)(C)NC(=O)N[C@H](C(=O)N1C[C@H]2[C@@H]([C@H]1C(=O)NC(CC1CCC1)C(=O)C(N)=O)C2(C)C)C(C)(C)C` (stereo partly specified), 63.4%.

Broadly, the cell viability is a read-out of living cells in per cent, often relative to untreated cells.
